Laboratory results as given in PubChem BioAssay (NCI).
About 83,000 compounds went through this panel and 20% of them were active in at least one assay; those are over-represented in the sample as a whole.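 Plates (96-well) were seeded with cells, treated with compound at one concentration, and incubated for 48 hours before percent growth was determined.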 Active and inactive are the calls of the source. Rule for the calls: active = growth percent below 10; inactive = the rest.

Columns and labels:
Assay in all cases: NCI-60 one-dose screen, 48 h (100 = growth as untreated, 0 = no growth, -100 = all killed)
Settings in all cases: 10 µM unless noted
[1] = system: DU-145 prostate
[2] = system: K-562 leukemia
[3] = system: MALME-3M melanoma
[4] = system: MDA-MB-231 breast
[5] = system: RXF 393 renal
[6] = system: SF-268 CNS
[7] = system: SF-295 CNS
[8] = system: SF-539 CNS
[9] = system: UACC-257 melanoma
[10] = system: M14 melanoma
[11] = system: HCT-15 colon
[12] = system: HT29 colon
[13] = system: SNB-75 CNS
[14] = system: U251 CNS
[15] = system: PC-3 prostate
[16] = system: SK-MEL-5 melanoma
[17] = system: UACC-62 melanoma
[18] = system: LOX IMVI melanoma
[19] = system: SK-MEL-28 melanoma
[20] = system: SNB-19 CNS

Measured: growth

O=[N+]([O-])c1cc(CCl)ccc1OCCBr
inactive: [1] 95.7% | [2] 115% | [3] 107% | [4] 108% | [5] 110% | [6] 101% | [7] 99.7% | [8] 97.9% | [9] 105% | [10] 98.3% | [11] 91.1% | [12] 96.7% | [13] 86.6% | [14] 101% | [15] 98.1% | [16] 98.6% | [17] 96.8% | [18] 95% | [19] 110%

Nc1ccc(Cl)c([N+](=O)[O-])c1
inactive: [1] 107% | [2] 84.6% | [3] 119% | [4] 107% | [5] 109% | [6] 96.7% | [7] 96.7% | [8] 101% | [9] 95.1% | [10] 95.7% | [11] 87.8% | [12] 106% | [20] 108% | [14] 99.1% | [15] 88.3% | [16] 97.6% | [17] 80.1% | [18] 66.9% | [19] 100%

C#C[C@]1(O)CC[C@H]2[C@@H]3CC=C4c5nc(N)sc5CC[C@]4(C)[C@H]3CC[C@@]21C
inactive: [1] 71.2% | [2] 29.7% | [3] 42.1% | [4] 45.4% | [6] 62.8% | [9] 72.8% | [10] 81.1% | [11] 42.4% | [12] 41.6% | [14] 38.1% | [15] 47.5% | [16] 60.4% | [17] 30.3% | [18] 55.4% | [19] 57.1%
active: [5] -22.4% | [7] -43.6% | [8] -32% | [13] -5.36%

CCOC(=O)COc1c(C)cc(SSc2cc(C)c(OCC(=O)OCC)c(C)c2)cc1C
inactive: [1] 108% | [2] 96.2% | [3] 110% | [4] 107% | [5] 126% | [6] 99% | [7] 105% | [8] 112% | [9] 80.8% | [10] 103% | [11] 88.8% | [12] 97.8% | [13] 87.9% | [14] 75.4% | [15] 65.2% | [16] 94.6% | [17] 87.3% | [18] 103% | [19] 100%

Clc1ccccc1/C=N\Nc1ccccn1
inactive: [1] 105% | [2] 94.8% | [3] 110% | [4] 83.3% | [5] 107% | [6] 96.3% | [7] 95.7% | [8] 98.5% | [9] 105% | [10] 124% | [11] 77.6% | [12] 94.3% | [13] 74.8% | [14] 95.4% | [15] 104% | [16] 89.2% | [17] 85.3% | [18] 93% | [19] 99.2%

CCOC(=O)/C(C#N)=C(\C)CCc1ccccc1
inactive: [1] 132% | [2] 142% | [3] 96.5% | [4] 109% | [5] 97.3% | [6] 120% | [7] 114% | [8] 91.8% | [9] 89.4% | [10] 92.2% | [11] 87.7% | [12] 98.6% | [13] 52.3% | [14] 96.4% | [15] 92.7% | [16] 98.4% | [17] 110% | [18] 96.9% | [19] 97.7%

CC(C)c1ccc(C(=O)Nc2nc3ccc(O)cc3s2)cc1
active: [2] -1.97% | [7] -36.4% | [8] -21.9% | [10] 3.05% | [11] 7.82% | [16] -6.4% | [18] -25.9%
inactive: [1] 42.1% | [3] 26.3% | [4] 73% | [5] 67.3% | [6] 51.5% | [9] 25.9% | [12] 30.4% | [13] 63.7% | [14] 58.4% | [15] 42.4% | [17] 10.8% | [19] 26.5%
